# Laboratory results from PubChem BioAssay (Tox21).
# Results filed as inconclusive are left out. Values without a mark were called inactive. The source made the active and inactive calls. Calls follow the shape of the full dose curve.
# Target: Beta-2 adrenergic receptor (Homo sapiens) (UniProt P07550)
# Assay: Adrenergic beta2 receptor (ADRB2) small molecule agonists, cell-based qHTS assay (AID 1963593)
# Conditions: CHO-ADRB2 cells, cAMP HTRF, 30 min; series mostly up to 92.4 µM; activation: at the top concentration
# Text: National Center for Advancing Translational Sciences [NCATS]
# Division of Preclinical Innovation [DPI]
# U.S. Environmental Protection Agency [EPA]
# National Institutes of Environmental Health Sciences [NIEHS]
# National Toxicology Program [NTP]
# U.S. Food and Drug Administration [FDA]
# Beta adrenergic receptors (Beta-ARs) belong to the G-protein coupled receptor (GPCR) superfamily, includes three subtypes - beta1, beta2, and beta3. Beta1-AR is the predominant receptor subtype expressed in the heart, and beta2-AR is expressed in the kidney, lung, blood vessel and in the heart, and beta3 is found in the adipocytes. Beta1 and 2 ARs couple to Gs protein and elevate cyclic adenosine mono phosphate (cAMP), which activates protein kinase A and leads to the downstream signaling responsible for the physiological actions. Beta-AR agonists or antagonists are the most prescribed therapeutic agents for heart failure and asthma, and these were one of the first target receptors for the rational drug design. Tox21 10K compound library was screened using the cAMP-Gs dynamic assay (Cisbio Bioassays, Shelton, CT) to identify agonists/antagonists of the Gs-coupled human adrenergic, beta2 receptor (ADRB2) in the CHO-ADRB2 cell line (Codex BioSolutions, Inc. Gaithersburg, MD), which stably over-expresses ADRB2. The principle of cAMP-Gs dynamic assay is based on HTRF technology, which facilitates the fluorescence resonance energy transfer (FRET) between donor Europium cryptate and acceptor d2-labeled cAMP. The cAMP generated within cells competes with the red acceptor, d2-labled cAMP, for binding to the monoclonal anti-cAMP-cryptate (Europium donor). An increase in intracellular cAMP leads to the disruption of FRET signal, and the signal is inversely proportional to the cAMP concentration. Isoproterenol HCl (Sigma-Aldrich, St. Louis, MO) was used as a positive control in the screening.
# Tox21 Assay Protocol Summary:
# CHO-ADRB2 cells were dispensed at 1,000/well in 4uL assay medium into white/solid 1536-well plates (Greiner Bio-One North America Inc., Monroe, NC) using a Multidrop Combi dispenser (ThermoFisher Scientific, Waltham, MA). The assay plates were incubated at 37C and 5% CO2 for an overnight (18-20hr). Then positive control and test compounds dissolved in DMSO were transferred to the assay plates at 23nL using a Pintool station (Wako, San Diego, CA). Following the compound and positive control transfer, 1uL stimulation mix containing 100uM IBMX and 25uM Ro-20-1724 was added to each well of the assay plates using BioRAPTR Flying Reagent Dispenser (FRD, Beckman Coulter, Brea, CA). The assay plates were incubated at room temperature for 0.5hr. Then 2.5ul each d2-labled cAMP and anti-cAMP-cryptate solutions were added separately to each well of the assay plates using an FRD and the assay plates were incubated at room temperature for 1hr.
# % is scaled to controls: 0 for no effect and ±100 for the full control effect.
# Sequence of Beta-2 adrenergic receptor (Homo sapiens) (P07550 whole entry, looked up): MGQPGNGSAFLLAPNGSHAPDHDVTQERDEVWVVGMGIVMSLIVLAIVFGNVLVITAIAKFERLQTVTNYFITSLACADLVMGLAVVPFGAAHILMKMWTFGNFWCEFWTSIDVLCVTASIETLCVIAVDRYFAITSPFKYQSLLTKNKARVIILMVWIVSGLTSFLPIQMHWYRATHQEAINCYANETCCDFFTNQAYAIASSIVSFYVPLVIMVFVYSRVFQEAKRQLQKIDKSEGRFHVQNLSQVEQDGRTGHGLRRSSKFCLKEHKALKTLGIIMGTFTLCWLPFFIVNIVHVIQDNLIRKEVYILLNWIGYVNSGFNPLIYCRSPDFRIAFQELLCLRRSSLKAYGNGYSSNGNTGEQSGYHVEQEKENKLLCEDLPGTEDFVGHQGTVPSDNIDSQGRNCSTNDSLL
Compound,activation,Potency
CCCCN(CCCC)CCCCCCN(CCCC)CCCC,14.3%,–
Cc1ccc2oc(=O)ccc2c1,-13.7%,–
CS(=O)(=O)c1ccc(Cl)cc1,2.21%,–
Cc1c(C(=O)c2c[nH]n(C)c2=O)ccc(S(C)(=O)=O)c1C1=NOCC1,-17.2% [at 42.5 µM],–
COC(C)(C)CCO,-0.611%,–
CCC(C)(Oc1ccc(C2(c3ccc(OC(C)(CC)C(=O)O)cc3)CCCCC2)cc1)C(=O)O (stereo not given),-3.3% [at 42.5 µM],–
c1ccc2sc(SSN3CCOCC3)nc2c1,–,inactive
Nc1cc([N+](=O)[O-])ccc1Cl,20.2%,–
CCCCC(CC)CCC(CC(C)C)OS(=O)(=O)O (stereo not given),1.06%,–
C[N+](C)(C)CC[N+]1(C)Cc2c(Cl)c(Cl)c(Cl)c(Cl)c2C1,2.24% [at 42.5 µM],–
Nc1ncnc2c1ncn2Cc1c(F)cccc1Cl,-5.74% [at 42.5 µM],–
CCCCc1ncc(/C=C(\Cc2cccs2)C(=O)O)n1Cc1ccc(C(=O)O)cc1,-6.6% [at 42.5 µM],–
Cc1nc2ccccc2s1,-0.881%,–
C1=C\CC/C=C\CC/C=C\CC/1,-24.1%,–
FC(F)(F)C(Cl)Br (stereo not given),–,inactive
OC1OC[C@@H](O)[C@H](O)[C@H]1O (stereo not given in full),4.87%,–
Cc1ccc(NC(=O)N(C)C)cc1NC(=O)N(C)C,14.8%,–
NCc1cccc(CN)c1,13.7%,–
CCCc1ccccc1,-10.6%,–
C[n+]1ccn(Cc2ccccc2)c1,15.8%,–

Compound,activation,Potency
C=CC(=O)OCCCCCC,18.8%,–
CSc1cnccn1,1.74%,–
CCC(C)S (stereo not given),11% [at 3.27 µM],–
CN1Cc2c(N)cccc2C(c2ccccc2)C1 (stereo not given),4.75%,–
CNCCO,10.9%,–
CCCCCCCCCCCC[N+](C)(C)CCCS(=O)(=O)[O-],6.53%,–
C=CCCCCCCCCCCC,-13.4% [at 8.39 µM],–
CCCCCCCOC(=O)c1ccccc1C(=O)OCCCCCCC,-0.219%,–
CC(C)C(=O)O,-48.9%,–
CO/N=C(/C(=O)N[C@@H]1C(=O)N2C(C(=O)O)=C(COC(N)=O)CS[C@H]12)c1ccco1,-19.7%,–
O=c1[nH]c2ccccc2c(=O)n1CCCl,-10.7% [at 42.5 µM],–
O=c1[nH]cnc2c1ncn2[C@@H]1O[C@H](CO)[C@@H](O)[C@H]1O,15% [at 42.5 µM],–
CCc1ccc(C=O)cc1,1.81%,–
O=C1c2ccccc2CCc2ccccc21,14.1% [at 42.5 µM],–
CC(C)C(=O)C(C)C,26.2%,–
CC(C)CCO,14.1%,–
CCCc1cc(C(N)=S)ccn1,3.59% [at 42.5 µM],–
CN(C)C(=O)Oc1ccc[n+](C)c1,0.777% [at 42.5 µM],–
c1coc(CNc2ncnc3nc[nH]c23)c1,-19.2%,–
CC(=O)CC(C)(C)C1CCCCC1,0.197%,–
